# Reference: the supplement of paper PMC13094657
# Structures can show the parent of a compound that is named as a salt. ± gives the standard deviation of the averaged measurements.
# Legend:
# [1] = test system: MDA-MB-231; assay: cell viability relative to vehicle unstimulated control (fraction); higher = more viable cells; settings: pre-treatment time: 18 h then 24 h IFNg/TNF
# [2] = test system: MDA-MB-231; assay: kynurenine production, fold change vs DMSO IFNg/TNF control; higher = more kynurenine produced (less inhibition); settings: pre-treatment time: 18 h then 24 h IFNg/TNF
# Method in brief: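 MDA-MB-231 cells (7 × 10^4/well, 96-well plates, seeded 24 h earlier) were pre-treated 18 h with each natural product in 0.1% DMSO, then stimulated 24 h with IFNγ (1 U/ml) and TNF (6.25 ng/ml) at 37°C. Supernatant kynurenine was read at 492 nm after trichloroacetic acid and p-dimethylaminobenzaldehyde treatment, against 0–100 μM standards. Kynurenine production is the fold change over cytokine-stimulated vehicle wells on the same plate, averaged over duplicate plates in the first screening round.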
# 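Wherever cell viability relative to vehicle unstimulated control is given: viability of the cells left after supernatant collection, read with Deep Blue dye added for 4 h, as absorbance at 570 nm minus 600 nm.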
SMILES,cell viability [1],kynurenine production [2]
CC(=O)O[C@]12CCC(C(=O)O)=CC[C@]13CC[C@H]2[C@@](C)(/C=C/C=C(\C)C(=O)O)OC3=O [Pseudolaric Acid C2] (compound dose: 10 uM),1.017 ± 0.0098,0.728 ± 0.017
O=C(OCC1=C[C@@H](O)[C@@H]2C=CO[C@@H](O[C@@H]3O[C@H](CO)[C@@H](O)[C@H](O)[C@H]3O)[C@H]12)c1ccc(O)cc1 [Agnuside] (compound dose: 10 uM),1.08 ± 0.039,0.864 ± 0.17
CC1=CCC(C(C)C)=CC1 [γ-Terpinene] (compound dose: 10 uM),1.07 ± 0.036,0.75 ± 0.53
CC(C)=CCC[C@](C)(O)[C@@H]1CC=C(C)CC1 [Levomenol] (compound dose: 10 uM),0.676 ± 0.54,1.16 ± 0.056
C[C@@H]1CC[C@]2(C(=O)O)CC[C@]3(C)C(=CCC4[C@@]5(C)CC[C@H](O[C@@H]6OC[C@H](O)[C@H](O)[C@H]6O)C(C)(C)C5CC[C@]43C)[C@@H]2[C@]1(C)O (some centres not stated) [Ziyuglycoside II] (compound dose: 10 uM),0.934 ± 0.014,0.646 ± 0.0077
C=C1CC[C@@H]2[C@](C)(COC(=O)CCC(=O)O)[C@H](OC(=O)CCC(=O)O)CC[C@@]2(C)[C@@H]1/C=C/C1=CCOC1=O [Kalii Dehydrographolidi Succinas] (compound dose: 2 uM),1.08 ± 0.13,1.2675 ± 0.00049
OCC1=C[C@@H](O)[C@]2(O[C@@H]3O[C@H](CO)[C@@H](O)[C@H](O)[C@H]3O[C@@H]3O[C@H](CO)[C@@H](O)[C@H](O)[C@H]3O)C=CO[C@@H](O[C@@H]3O[C@H](CO)[C@@H](O)[C@H](O)[C@H]3O)[C@H]12 [Rehmannioside D] (compound dose: 10 uM),1.05 ± 0.29,0.941 ± 0.072
C[C@@H]1O[C@@H](O[C@H]2[C@H](O)[C@@H](O)[C@H](OC[C@H]3O[C@@H](OC(=O)[C@]45CCC(C)(C)C[C@H]4C4=CC[C@@H]6[C@@]7(C)CC[C@H](O[C@@H]8OC[C@H](O)[C@H](O)[C@H]8O)[C@@](C)(CO)[C@@H]7CC[C@@]6(C)[C@]4(C)CC5)[C@H](O)[C@@H](O)[C@@H]3O)O[C@@H]2CO)[C@H](O)[C@H](O)[C@H]1O [Cauloside D] (compound dose: 10 uM),0.997 ± 0.083,1.23 ± 0.19
CC(/C=C/C=C(\C)C(=O)O[C@@H]1O[C@H](CO)[C@@H](O)[C@H](O)[C@H]1O)=C\C=C\C=C(C)\C=C\C=C(/C)C(=O)O[C@@H]1O[C@H](CO[C@@H]2O[C@H](CO)[C@@H](O)[C@H](O)[C@H]2O)[C@@H](O)[C@H](O)[C@H]1O [Crocin II] (compound dose: 10 uM),0.987 ± 0.09,0.907 ± 0.13
C/C=C(/C)C(=O)O[C@H]1C(C)=C[C@]23C(=O)[C@@H](C=C(CO)[C@@H](O)[C@]12O)[C@H]1[C@@H](C[C@H]3C)C1(C)C [Ingenol 3-Angelate] (compound dose: 10 uM),0.958 ± 0.11,0.979 ± 0.16
C=C1CC[C@@H]2[C@](C)(CO)[C@H](O)CC[C@@]2(C)[C@@H]1C/C=C1/C(=O)OC[C@H]1O [Andrographolide] (compound dose: 10 uM),0.98 ± 0.018,0.534 ± 0.15
C[C@@H]1O[C@@H](O[C@H]2[C@H](O[C@H]3CC[C@@]4(C)[C@@H](CC[C@]5(C)[C@@H]4CC=C4[C@@H]6CC(C)(C)CC[C@]6(C(=O)O)CC[C@]45C)[C@]3(C)CO)OC[C@H](O[C@@H]3O[C@H](CO)[C@@H](O)[C@H](O)[C@H]3O)[C@@H]2O)[C@H](O)[C@H](O)[C@H]1O [Pulsatilla saponin D] (compound dose: 10 uM),0.145 ± 0.0044,0.141 ± 0.07
CC(C)=C/C=C1\O[C@@H]2CC(C)=CC(=O)[C@@H]2[C@]1(C)O [Bisabolangelone] (compound dose: 10 uM),0.907 ± 0.0022,0.711 ± 0.12
CC(=O)O[C@@H]1C[C@@]23C[C@@]24CC[C@H](O[C@@H]2OC[C@H](O)[C@H](O)[C@H]2O)C(C)(C)[C@@H]4CC[C@H]3[C@]2(C)[C@@H](O)[C@]34O[C@H](C[C@@H](C)[C@@H]3[C@@]12C)[C@@H](C(C)(C)O)O4 [Cimiracemoside D] (compound dose: 10 uM),1.02 ± 0.086,1.16 ± 0.22
CC(C)C1=C[C@H]2[C@@H](CC[C@]2(C)O)[C@](C)(O)CC1 [Alismoxide] (compound dose: 10 uM),1.01 ± 0.018,0.714 ± 0.17
C[n+]1cccc(C(=O)[O-])c1 [Trigonelline hydrochloride] (compound dose: 10 uM),0.913,0.906 ± 0.16
CC(C)c1cccc(=O)c(O)c1 [Hinokitiol] (compound dose: 10 uM),0.9746 ± 0.0011,0.423 ± 0.025
CC1=CC[C@@H](C(C)(C)O)CC1 [(-)-α-Terpineol] (compound dose: 10 uM),1.07 ± 0.061,0.84 ± 0.24

SMILES,cell viability [1],kynurenine production [2]
CC(=O)OC/C=C(\C)CCC=C(C)C [Geranyl acetate] (compound dose: 10 uM),1.01 ± 0.065,0.882 ± 0.039
C=C1C(=O)O[C@@H]2/C=C(\C)[C@@H](OC(C)=O)C/C=C(\COC(C)=O)C[C@@H](OC(=O)/C(C)=C/CO)[C@@H]12 [Eupalinolide B] (compound dose: 10 uM),0.899 ± 0.057,0.26 ± 0.0058
COC(=O)[C@@H]1C[C@@]23C4=C(CC[C@@H]5CN6C[C@@H](C)[C@@H](C[C@@H](OC(C)=O)[C@@]52COC(C)=O)[C@]63O)CC[C@@H]41 [Yuzurimine] (compound dose: 10 uM),1.04 ± 0.029,0.756 ± 0.07
CC1(C)CC[C@]2(C(=O)O[C@@H]3O[C@H](CO)[C@@H](O)[C@H](O)[C@H]3O)CC[C@]3(C)C(=CC[C@@H]4[C@@]5(C)CC[C@H](O[C@@H]6O[C@H](C(=O)O)[C@@H](O)[C@H](O)[C@H]6O[C@@H]6O[C@H](CO)[C@@H](O)[C@H](O)[C@H]6O)C(C)(C)[C@@H]5CC[C@]43C)[C@@H]2C1 [Ginsenoside Ro] (compound dose: 10 uM),0.928 ± 0.091,1.05 ± 0.091
CC(CCC(OC1OC(CO)C(O)C(O)C1OC1OC(CO)C(O)C(O)C1O)C(C)(C)O)C1CCC2(C)C3CC=C4C(CCC(OC5OC(CO)C(O)C(O)C5O)C4(C)C)C3(C)C(O)CC12C (configuration not stated) [Mogroside III-E] (compound dose: 10 uM),1.08 ± 0.013,0.996 ± 0.3
CC(C)=CCC[C@](C)(O)[C@H]1CC[C@]2(C)[C@@H]1[C@H](O)C[C@@H]1[C@@]3(C)CC[C@H](O)C(C)(C)[C@@H]3[C@@H](O[C@@H]3O[C@H](CO)[C@@H](O)[C@H](O)[C@H]3O[C@@H]3OC[C@@H](O)[C@H](O)[C@H]3O)C[C@]12C [Notoginsenoside R2] (compound dose: 10 uM),1.04 ± 0.031,1.24 ± 0.12
COc1ccc([C@H]2OC[C@H]3[C@@H]2CO[C@H]3c2ccc(O[C@@H]3O[C@H](CO)[C@@H](O)[C@H](O)[C@H]3O)c(OC)c2)cc1OC [Phillyrin] (compound dose: 10 uM),0.978 ± 0.024,0.866 ± 0.16
CC(C)=CCC[C@@H](C)[C@@H]1CC[C@]2(C)C3=C(CC[C@@]12C)[C@@]1(C)CC[C@H](O)C(C)(C)[C@@H]1CC3 [Euphol] (compound dose: 10 uM),0.977 ± 0.051,1.008 ± 0.0013
COC(=O)C1=CO[C@@H](O[C@@H]2O[C@H](CO)[C@@H](O)[C@H](O)[C@H]2O)[C@@H]2C(CO)=C[C@H](O)[C@H]12 [Methyl deacetylasperulosidate] (compound dose: 10 uM),0.956 ± 0.085,1.15 ± 0.1
CC(=O)O[C@]12CCC(C)=CC[C@]13CC[C@H]2[C@@](C)(/C=C/C=C(\C)C(=O)O)OC3=O [Pseudolaric Acid  A] (compound dose: 10 uM),0.834 ± 0.11,0.449 ± 0.12
CC(=O)O[C@@H](C[C@@H](C)C1=C2C[C@H](O)[C@H]3[C@@]4(C)CCC(=O)C(C)(C)[C@@H]4CC[C@]3(C)[C@@]2(C)CC1=O)[C@H]1OC1(C)C [Alisol C 23-acetate] (compound dose: 10 uM),0.975 ± 0.008,0.989 ± 0.024
C=CC(=C)CCC=C(C)CCC=C(C)C [(E)-β-Farnesene] (compound dose: 10 uM),0.977 ± 0.015,0.723 ± 0.27
"C/C=C(/C)C(=O)O[C@H]1C(C)=C[C@]23C(=O)[C@@H](C=C4COC(C)(C)O[C@H]4[C@]12O)[C@H]1[C@@H](C[C@H]3C)C1(C)C [Ingenol-5,20-acetonide-3-O-angelate] (compound dose: 10 uM)",0.971 ± 0.025,0.918 ± 0.23
CC(CC(=O)C[C@](C)(O)[C@H]1CC(=O)[C@@]2(C)C3=C(C(=O)C[C@]12C)[C@@]1(C)CCC(=O)C(C)(C)[C@@H]1C[C@@H]3O)C(=O)O (some centres not stated) [Ganoderic acid N] (compound dose: 10 uM),1.03 ± 0.053,0.857 ± 0.12
C=C1C(=O)O[C@@H]2[C@H]3C(C)=CC[C@@]34O[C@@]4(C)CC[C@@H]12 [Arglabin] (compound dose: 10 uM),1.01 ± 0.041,0.822 ± 0.039
COC(=O)C1=CO[C@@H](O)[C@@H]2C(CO)=CC[C@H]12 [Genipin] (compound dose: 10 uM),1 ± 0.026,0.76 ± 0.052
C/C1=C\[C@H]2C(=O)[C@@H](C)C[C@]2(O)C(=O)/C(C)=C/[C@@H]2[C@H](CC1)C2(C)C [jolkinol C] (compound dose: 10 uM),1.07 ± 0.041,0.868 ± 0.087
C[C@@H]1O[C@@H](O[C@H]2[C@H](O[C@H]3CC[C@@]4(C)[C@@H](CC[C@]5(C)[C@@H]4CC=C4[C@@H]6CC(C)(C)CC[C@]6(C(=O)O[C@@H]6O[C@H](CO[C@@H]7O[C@H](CO)[C@@H](O)[C@H](O)[C@H]7O)[C@@H](O)[C@H](O)[C@H]6O)CC[C@]45C)[C@]3(C)CO)OC[C@H](O)[C@@H]2O)[C@H](O)[C@H](O[C@@H]2O[C@H](CO)[C@@H](O)[C@H](O)[C@H]2O)[C@H]1O [Macranthoidin A] (compound dose: 10 uM),0.901 ± 0.011,1.08 ± 0.014
